Test results reported in PubChem BioAssay (NCI).
The panel holds about 79,000 compounds, 15% with a hit somewhere; the sample as a whole holds those more often. No stated cut-off is given here; in the data, active means growth inhibition above about 70%; inactive means the rest. *1 amine or outer side, *2 acyl side, *3 side chain or, on linkers, in order; H or OH if unused. Where a SMILES comes first, the peptide text is derived from it. Bridges are numbered along the chain shown (N, C = ends). Roman numbers before positions name the chains, in order. [ ]: non-standard residue; d: D form. The star is where a group is joined. ξ: configuration not given here. Actinocin(9to1) = Cc1c2oc3c(C)ccc(C(=O)[*:1])c3nc-2c(C(=O)[*:2])c(N)c1=O; X13 = O=C1CC(C(=O)[*:2])N([*:1])C1; dThr(3ξ) = CC(O)[C@@H](N)C(=O)O; dNMeL = CN[C@H](CC(C)C)C(=O)O; NMeV = CN[CH](C(=O)O)C(C)C; OBn = c1ccc(CO*)cc1; ξLac = CC(O)C(=O)O; Sar = CNCC(=O)O

What was measured:
[1] = NCI Yeast Anticancer Drug Screen. Data for the rad50 strain (AID 155);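 further: 0% = growth of vehicle-only cultures of the same strain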; conditions: S. cerevisiae rad50 strain growth inhibition; at 50.0 µM; active compounds read high
Outline: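 Readout: growth inhibition relative to vehicle-treated cultures. Compound exposure was carried out in a genetically defined yeast strain deficient in DNA damage repair.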

[2] = NCI Yeast Anticancer Drug Screen. Data for the mec2-1 strain (AID 157); conditions: S. cerevisiae mec2-1 strain, at 50.0 µM, active compounds read high
Outline: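 Growth inhibition is read against vehicle-treated controls after compound exposure of the mec2-1 yeast strain, which is defective in DNA damage repair or cell cycle control.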

[3] = NCI Yeast Anticancer Drug Screen. Data for the sgs1 mgt1 strain (AID 161);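 further: 0% = growth of cultures given vehicle only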; conditions: S. cerevisiae sgs1 mgt1 strain, at 50.0 µM, active compounds read high
Outline: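 Growth of a repair-deficient yeast mutant was monitored after compound treatment and expressed as inhibition relative to vehicle-treated cultures.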

[4] = NCI Yeast Anticancer Drug Screen. Data for the cln2 rad14 strain (AID 165);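 further: 0% = growth equal to vehicle treated cultures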; conditions: S. cerevisiae cln2 rad14 strain, at 50.0 µM, active compounds read high
Outline: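 Growth inhibition, relative to vehicle-treated controls, is the read-out. The test organism is a yeast strain with defined genetic alterations, cln2 rad14.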

[5] = NCI Yeast Anticancer Drug Screen. Data for the bub3 strain (AID 167); conditions: S. cerevisiae bub3 mutant strain, at 50.0 µM, active compounds read high
Outline: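 Readout: yeast growth inhibition, expressed relative to vehicle-only wells. The test organism is a mutant strain from a panel with lesions in DNA repair or checkpoint genes.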

[6] = NCI Yeast Anticancer Drug Screen. Data for the mlh1 rad18 strain (AID 175); conditions: S. cerevisiae mlh1 rad18 strain growth inhibition; at 50.0 µM; active compounds read high
Outline: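 Cells of a genetically altered yeast strain, deficient in DNA damage repair, were treated with compound. Their growth was then compared with that of vehicle-treated cultures to give inhibition.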

Measured: growth inhibition

CCCCCC1NC(C)(C)CO1 (stereo not given)
inactive: [1] 1.25% | [2] -2.95% | [3] -0.85% | [4] 1.95% | [5] 9.65% | [6] 10.7%

Cc1cc(N(CCC#N)CCC#N)ccc1/C=C1N=C(/C=C\c2ccccc2)N(NC(=O)CC(=O)Nc2ccccc2Cl)C\1=O
inactive: [1] 14.6% | [2] -0.8% | [3] 1.55% | [4] 11.3% | [5] 2.8% | [6] 5.05%

CN(C)NC1=NS(=O)(=O)c2cc3c(cc2S1)N(N(C)C)C(=O)c1cc2c(cc1N(N(C)C)C3=O)SC(NN(C)C)=NS2(=O)=O
inactive: [1] -6.3% | [2] -22.5% | [3] -14.4% | [4] 2.35% | [5] 16.4% | [6] -2.9%

COc1ccc(-c2cc3c(c4cc(OC)ccc24)C(=O)OC3=O)cc1
inactive: [1] -29.1% | [2] -5.1% | [3] 20.6% | [4] 1% | [5] 4.4% | [6] -15.1%

O.[Cl][Pt].[NH-]CC[S-]
inactive: [1] -9.5% | [2] 4% | [3] 12.3% | [4] -9.6% | [5] 1.3% | [6] -2%

COc1cc(C2c3cc4c(c(OS(=O)(=O)O)c3CC3COC(=O)C32)OCO4)cc(OC)c1OC (stereo not given)
inactive: [1] 6.3% | [2] 3.5% | [3] -18.9% | [4] -14.4% | [5] 15% | [6] 7.4%

c1csc(-c2cc(-c3ccsc3)c(-c3cccs3)s2)c1
inactive: [1] -46.6% | [2] -62.7% | [3] -33.4% | [4] -0.1% | [5] -1.4% | [6] -34.3%

COc1ccccc1C(=O)O
inactive: [1] -7.45% | [2] -16.8% | [3] -9.4% | [4] -1.75% | [5] -7.35% | [6] -5%

CC1(OC(=O)Nc2ccccc2)CCCCC1
inactive: [1] 5.75% | [2] -0.8% | [3] 0.9% | [4] 3.55% | [5] 3.55% | [6] -9.95%

COc1c2c(cc3c1C1(O)Cc4ccc5c(c4C[N+]1(C)CC3)OCO5)OCO2 (stereo not given)
inactive: [1] 10.8% | [2] 3.05% | [3] -5.3% | [4] -1.15% | [5] -4.25% | [6] -60.8%

COc1ccc2ccc3ccc(OC)nc3c2n1
inactive: [1] 40% | [2] 40.2% | [3] 36.1% | [4] -7.05% | [5] 30.2% | [6] 16.1%

OCC1(OC2OC(CF)C(O)C(O)C2O)OC(CF)C(O)C1O (stereo not given)
inactive: [1] -1.1% | [2] 0.75% | [3] -5.65% | [4] -23.5% | [5] 3.3% | [6] 3.85%

CCN(CC)CCOc1ccc(/C(C#N)=C/c2ccc(OCCN3CCCCC3)cc2)cc1
inactive: [1] 35% | [2] 20.9% | [3] 57.3% | [4] 64.9% | [5] 26.2% | [6] 33.5%

O=C(NC(=O)c1ccccc1F)Nc1ccc(Cl)cc1
inactive: [1] 27.1% | [2] 37.3% | [3] 24.6% | [4] 56.8% | [5] 49.8% | [6] 43.1%

CCC(=O)Oc1ccccc1OC
inactive: [1] -28.8% | [2] -7.25% | [3] -6.05% | [4] -0.3% | [5] -31.9% | [6] -16.9%

C=C(C)/C=C/S(=O)c1ccccc1 (stereo not given)
inactive: [1] -3.3% | [2] -2.85% | [3] 10.3% | [4] -5.35% | [5] -16.4% | [6] -5.15%

O=P(O)(O)c1ccccc1Br
inactive: [1] -13.1% | [2] -17.2% | [3] 4.85% | [4] -15.8% | [5] 2.3% | [6] 3.2%

O=[N+]([O-])c1cc(Br)ccc1P(=O)(O)O
inactive: [1] 9.25% | [2] 8.8% | [3] -1.25% | [4] 7.85% | [5] 16.9% | [6] -4.95%

C=C1C(=O)O[C@H]2[C@H]1CC(=O)/C(C)=C/CC[C@@]1(C)O[C@@H]21
inactive: [1] 32.7% | [2] 21.4% | [3] 32.8% | [4] 21.4% | [5] 25.6% | [6] 7%

O=C1CCCC(=S)N1
inactive: [1] 3.1% | [2] 4.2% | [3] 9.35% | [4] 16.8% | [5] 14.3% | [6] 6.1%

Clc1ccc(Cl)c(NNc2cc(Cl)ccc2Cl)c1
inactive: [1] -29.1% | [2] -45.5% | [3] -3.9% | [4] -0.9% | [5] -39.5% | [6] -34.5%

Cc1ccc(S(=O)(=O)O/C=C2/CCOC2=O)cc1
inactive: [1] 29.6% | [2] 43.2% | [3] 29.9% | [4] 28.8% | [5] 38.2% | [6] 60.9%

O=[N+]([O-])c1ccccc1OC1OC(CO)C(O)C(O)C1O (stereo not given)
inactive: [1] -2.35% | [2] -5.6% | [3] 14.2% | [4] -33.8% | [5] -14.8% | [6] 7.2%

Cc1cc2c(cc1Cl)SC(NNC(=O)c1ccccc1)=NS2(=O)=O
inactive: [1] -44.9% | [2] -31.7% | [3] -43.8% | [4] -42.2% | [5] -31.1% | [6] -38.2%

COC(OC)C1CC=CCCC1C(=O)O (stereo not given)
inactive: [1] 17.1% | [2] 16.8% | [3] 11.7% | [4] -0.4% | [5] 14.2% | [6] -8.65%

CCOc1ccc2ccccc2c1N
inactive: [1] 44% | [2] 15.4% | [3] 24.3% | [4] 4.8% | [5] 51.7% | [6] 46.7%

FC(F)(F)c1nc(=S)c2cn[nH]c2[nH]1
inactive: [1] 4.35% | [2] 31.1% | [3] 8.45% | [4] -12.2% | [5] 35.5% | [6] -5.3%

C=CCCCCCCCCC(=O)NCc1cccnc1
inactive: [1] 24.4% | [2] 9.15% | [3] 29.6% | [4] 20.1% | [5] 6.8% | [6] 64%

Cc1c2oc3c(C)ccc(C(=O)NC4C(=O)NC(C(C)C)C(=O)N5CC(=O)CC5C(=O)N(C)CC(=O)N(C)C(C(C)C)C(=O)OC4C)c3nc-2c(C(=O)NC2C(=O)NC(C(C)C)C(=O)N3CC(=O)CC3C(=O)N(C)CC(=O)N(C)C(C(C)C)C(=O)OC2C)c(N)c1=O (stereo not given) (I: TV[X13][Sar][NMeV] / II: TV[X13][Sar][NMeV]; ester I:1-I:C, II:1-II:C; linker I:N-II:N via Actinocin(9to1); configuration not given here)
inactive: [1] -22.6% | [2] -1.65% | [3] -3.1% | [4] 52.4% | [5] -3.25% | [6] -42.8%

CCOC(=O)NN(C(=O)OCC)C(C(C)=O)c1ccccc1 (stereo not given)
inactive: [1] 3.95% | [2] -3.35% | [3] -10.8% | [4] -9.35% | [5] -0.7% | [6] 17.3%

COC(=O)c1cc(C(c2cc(C)c(O)c(C(=O)OC)c2)c2cc(C)c(O)c(C(=O)OC)c2)cc(C)c1O
inactive: [1] -6.9% | [2] 10.6% | [3] -4.4% | [4] -6.2% | [5] -0.3% | [6] 3.9%

COc1cc2c(cc1OC)C(Cl)C(c1ccc(Cl)c(Cl)c1)=C2Cl (stereo not given)
inactive: [1] -0.65% | [2] 14.2% | [3] -4.6% | [4] -0.25% | [5] -4.15% | [6] -5.05%

Cn1c(=O)c2[nH]c(CCNC(=O)c3ccccc3)nc2n(C)c1=O
inactive: [1] 2.05% | [2] -9.75% | [3] -30.2% | [4] -38.5% | [5] -40.8% | [6] -9.95%

CC(=O)N(/C=C\C1=[N+](C)CCS1)c1ccccc1
inactive: [1] 10.2% | [2] -10.4% | [3] 20.4% | [4] 18.9% | [5] 18.1% | [6] 12.7%

CC(=O)OC(C)[C@@H](NC(=O)[C@@H](CC(C)C)N(C)C(=O)[C@@H]1CCCN1C(=O)C(C)O)C(=O)OCc1ccccc1 (stereo not given in full) (H-[ξLac]P[dNMeL][dThr(3ξ)](Ac)-OBn)
inactive: [1] 8.75% | [2] 24.4% | [3] -16.8% | [4] 8.2% | [5] -30.4% | [6] -37.3%

CC(C)(C)C(=O)c1ccc(-c2ccccc2)cc1
inactive: [1] 17.4% | [2] -5.55% | [3] -6.45% | [4] -56.3% | [5] 6.7% | [6] -2.1%

COC(=O)C(C)(NC(=O)C(CC(=O)OC(C)(C)C)NC(=O)OC(C)(C)C)c1ccccc1 (stereo not given)
inactive: [1] 41.5% | [2] 16% | [3] 46.5% | [4] 35.8% | [5] 36.7% | [6] 36%

Clc1ccc(CSCSCc2ccc(Cl)cc2)cc1
inactive: [1] 5.95% | [2] -15.3% | [3] 10.8% | [4] -40.9% | [5] 19.6% | [6] 4.3%

O=NN(CCOS(=O)(=O)c1ccc(Br)cc1)C(=O)NC1CCCCC1
inactive: [1] 32% | [2] 9.25% | [3] 18.6% | [4] 28.6% | [5] -1.95% | [6] 25.2%

CC(Nc1cccc(Cl)c1)c1ccncc1 (stereo not given)
inactive: [1] 4.05% | [2] 12% | [3] -15.2% | [4] -5.55% | [5] 24.6% | [6] -11.4%
